Source: PubChem (National Center for Advancing Translational Sciences (NCATS))
Hits are enriched below; roughly 1.3% of the tested compounds scored in any of these assays.
mIDH1 inhibitor – human IDH1 R132H inhibition; O75874; IDH1-R132H enzyme, NADPH consumption, diaphorase/resazurin fluorescence; Potency, µM (titrated, usually from 76.6 µM), for inactives: top-dose activity change, negative = inhibition, hits mostly inhibitors; 390,000 compounds, 0.093% hits; also: potency is read from the fitted curve at half-maximal effect; % is scaled to controls: 0 for no effect and ±100 for the full control effect; nearly all actives have a fitted effect of over 65% in size
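IDH1-R132H (0.5 ug/mL) preincubated 30 min with compound, then NADPH (0.016 mM) and alpha-KG (2 mM) added; 80 min at RT, pH 7.5. Remaining NADPH coupled via diaphorase/resazurin to fluorescence (540/590 nm); concentration-response curves normalized to no-enzyme control.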
PKM2 act – increases activity of human pyruvate kinase M2; P14618; purified PKM2, Kinase-Glo ATP luminescence, activation; response scale: 0% is enzyme alone, no compound; Potency, µM (top dose mostly 57.5 µM), for inactives: at the highest dose activation, usual class: activators; 260,000 compounds, 0.34% hits; AID 1631; also: potency is read from the fitted curve at half-maximal effect; % is scaled to controls: 0 for no effect and ±100 for the full control effect; nearly all actives have a fitted effect of over 55% in size
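Kinase-Glo luminescence reports ATP generated from ADP (0.1 mM) and PEP (0.5 mM) by purified hPK-M2 after 1 h at room temperature, pH 7.2 imidazole buffer; intermediate enzyme activity allows detecting inhibitors and activators.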
TrxR1 inh – rat TrxR1 inhibition; recombinant rTrxR1, NADPH fluorescence consumption, selenite substrate; Potency, µM (highest dose often 114 µM), for the others: at the highest dose activity change, negative = inhibition, hits mostly inhibitors; 390,000 compounds, 1% hits; also: potency is read from the fitted curve at half-maximal effect; % is scaled to controls: 0 for no effect and ±100 for the full control effect; nearly all actives have a fitted effect of over 65% in size
Target sequence (O89049 whole entry, looked up): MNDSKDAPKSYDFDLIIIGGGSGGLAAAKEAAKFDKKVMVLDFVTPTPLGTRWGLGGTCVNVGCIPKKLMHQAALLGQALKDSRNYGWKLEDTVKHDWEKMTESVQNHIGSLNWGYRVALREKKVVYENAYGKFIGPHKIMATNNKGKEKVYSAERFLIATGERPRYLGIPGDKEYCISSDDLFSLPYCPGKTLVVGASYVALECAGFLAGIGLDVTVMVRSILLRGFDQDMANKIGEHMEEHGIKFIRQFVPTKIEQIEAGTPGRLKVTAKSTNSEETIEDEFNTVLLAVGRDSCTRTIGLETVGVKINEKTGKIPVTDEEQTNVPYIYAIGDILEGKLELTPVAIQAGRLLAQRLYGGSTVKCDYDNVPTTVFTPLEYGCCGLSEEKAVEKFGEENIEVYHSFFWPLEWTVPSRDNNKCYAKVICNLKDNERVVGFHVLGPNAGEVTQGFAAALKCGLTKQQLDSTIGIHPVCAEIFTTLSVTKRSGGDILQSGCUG
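Rat TrxR1 (90 nM in the dispensed reagent) was pre-reduced with 400 uM NADPH for 5 min at room temperature, then incubated with compound for 15 min. After 400 uM selenite was added, NADPH fluorescence (Ex 340/Em 450 nm) was followed for 8 min.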
Anesthetic bind – candidate novel general anesthetic via apoferritin binding; P02791; apoferritin/1-aminoanthracene competitive binding, fluorescence; Potency, µM (titrated, usually from 77.5 µM), for the others: at the highest dose activity change, negative = displacement, most hits filed as inhibitors; 350,000 compounds, 0.074% hits; also: potency is read from the fitted curve at half-maximal effect; % is scaled to controls: 0 for no effect and ±100 for the full control effect; nearly all actives have a fitted effect of over 20% in size
Target sequence (P02791 2-175 limits assumed): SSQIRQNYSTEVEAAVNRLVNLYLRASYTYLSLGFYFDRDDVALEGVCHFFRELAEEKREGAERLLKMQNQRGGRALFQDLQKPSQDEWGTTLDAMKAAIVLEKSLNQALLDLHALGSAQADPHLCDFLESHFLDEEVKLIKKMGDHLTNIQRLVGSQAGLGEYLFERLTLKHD
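Concentration-response curves derived by four-parameter Hill fitting of normalized fluorescence, where compounds displaced 1-AMA from 10 uM horse apoferritin following a brief 10 min room-temperature incubation; propofol titration acted as positive control.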
GALK inh – blocks human galactokinase activity; Purified GALK, Kinase-Glo residual ATP luminescence; 270,000 compounds, 0.007% hits; Potency, µM (titrated, usually from 57.5 µM), for inactives: top-dose activity change, negative = inhibition, hits mostly inhibitors; AID 1868; P51570; also: potency is read from the fitted curve at half-maximal effect; % is scaled to controls: 0 for no effect and ±100 for the full control effect
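Quantitative HTS: GALK 5 nM, ATP 35 uM, galactose 100 uM, 1 h room temperature, then luciferase-based ATP detection.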
TrxR1 substrate – substrates of rat thioredoxin reductase 1; Potency, µM (series often up to 114 µM), without a hit: top-dose activity change, negative = substrate turnover; purified TrxR1 substrate turnover, NADPH consumption readout; 390,000 compounds, 0.01% hits; AID 588456; also: potency is read from the fitted curve at half-maximal effect; % is scaled to controls: 0 for no effect and ±100 for the full control effect; nearly all actives have a fitted effect of over 50% in size
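Rat TrxR1, dispensed at 90 nM, was prereduced with 400 uM NADPH (final) for 5 min at ~22 deg C, then incubated with compound 15 min before 400 uM selenite. A first-read NADPH fluorescence drop versus no-compound background flagged substrates.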
HeLa tox – HeLa cytotoxicity, CellTiter-Glo readout; shares compounds with PKM2 act; HeLa viability, CellTiter-Glo ATP luminescence, 24 h; activity change, negative = cytotoxicity, % at 57.5 µM; 230 tested, under 10 active; also: % of control where 0% means no effect
An asterisk follows results filed as active; [ ] = another dose, or the depositor's remark. Calls follow the shape of the dose curve; as a rule, active = well fitted curve in the direction sought with a large enough effect; inconclusive = small, poorly fitted or top-dose-only effect, or another doubt; inactive = no such curve, though single readings can be large; an effect the other way counts as inactive or inconclusive.

What do the screens show for `O=C(NCc1ccc2c(c1)OCO2)c1ccc(NS(=O)(=O)c2ccc3c(c2)OCCO3)cc1`?
mIDH1 inhibitor: -2%; PKM2 act: 4.5µM*; TrxR1 inh: 21%; Anesthetic bind: inconclusive; GALK inh: -3%; TrxR1 substrate: 4%; HeLa tox: 1

How did O=C(NCc1cccs1)C1CCN(S(=O)(=O)c2ccc(Br)s2)CC1 do in these assays?
mIDH1 inhibitor: 1%; PKM2 act: 27%; TrxR1 inh: 7%[57.1 µM]; Anesthetic bind: -11%; GALK inh: -1%; TrxR1 substrate: 2%[57.1 µM]

What do the screens show for `COc1ccccc1/C=C/c1onc(C)c1S(=O)(=O)N1CCC(C(=O)N2CCC(C)CC2)CC1`?
mIDH1 inhibitor: 7%; TrxR1 inh: 21%[57.1 µM]; Anesthetic bind: -12%; TrxR1 substrate: 6%[57.1 µM]

What do the screens show for `COc1ccccc1NC(=O)C(=O)NCC(c1ccc2c(c1)OCO2)N1CCOCC1` (configuration not stated)?
mIDH1 inhibitor: 8%; TrxR1 inh: 15%[57.1 µM]; Anesthetic bind: 4%; TrxR1 substrate: 5%[57.1 µM]

What do the screens show for `Fc1ccc(F)c(Nc2c3c(nc4ccc(Cl)cc24)CCC3)c1`?
mIDH1 inhibitor: inconclusive; TrxR1 inh: -18%; Anesthetic bind: -7%; TrxR1 substrate: -14%

What do the screens show for `CCOc1ccc(NC(=O)CC2C(=O)N(c3ccccc3)C(=O)N2CCc2ccc(OC)cc2)cc1` (configuration not stated)?
mIDH1 inhibitor: -8%; TrxR1 inh: 12%; Anesthetic bind: -4%; TrxR1 substrate: -4%

How did CCOc1ccc2nc(N3CCCC(C(=O)Nc4ccc(OC)c(Cl)c4)C3)sc2c1 (configuration not stated) do in these assays?
mIDH1 inhibitor: 11%; TrxR1 inh: 13%; Anesthetic bind: -8%; TrxR1 substrate: 3%

What do the screens show for `COC(=O)C(NC(=O)CC(C)C)(Nc1nc2c(s1)CCCC2)C(F)(F)F` (configuration not stated)?
mIDH1 inhibitor: -1%; TrxR1 inh: -10%; Anesthetic bind: 45%; TrxR1 substrate: -10%

How did Cc1ccccc1NS(=O)(=O)c1ccc2c(c1)n(C)c(=O)n2C do in these assays?
mIDH1 inhibitor: 0%; PKM2 act: 2.5µM*; TrxR1 inh: -8%[57.1 µM]; Anesthetic bind: -7%; GALK inh: -2%; TrxR1 substrate: -5%[57.1 µM]; HeLa tox: 3

How did Cc1cc(NC(=O)c2cccn2-c2nnc(N3CCCCC3)s2)ccc1Br do in these assays?
mIDH1 inhibitor: 17%; TrxR1 inh: 27%[57.1 µM]; Anesthetic bind: 4%; TrxR1 substrate: 7%[57.1 µM]

How did CCOC(=O)c1c(C)[nH]c(C)c1C(=O)COC(=O)/C=C/c1ccco1 do in these assays?
mIDH1 inhibitor: 23%; TrxR1 inh: 20µM*; TrxR1 substrate: -5%

What do the screens show for `Cc1ccc(C)c(S(=O)(=O)/N=C2\C=C(NS(=O)(=O)c3ccccc3)C(=O)c3ccccc32)c1`?
mIDH1 inhibitor: 21%; TrxR1 inh: -13%; Anesthetic bind: -12%; GALK inh: -3%; TrxR1 substrate: -10%

Results for Cc1cc2c(s1)c1cnn(Cc3ccccc3F)c(=O)c1n2C(C)C ?
HeLa tox: -11

How did O=S(=O)(c1ccc2c(c1)OCCO2)C1CCN(S(=O)(=O)c2c(F)cccc2F)CC1 do in these assays?
HeLa tox: inconclusive

Results for O=S(=O)(c1ccccc1)N1CCN(S(=O)(=O)c2ccc3c(c2)OCCO3)CC1 ?
HeLa tox: 0

Results for Cc1cc2c(s1)c1cnn(Cc3c(F)cccc3F)c(=O)c1n2C ?
HeLa tox: 8

How did Nc1ccc(/C=C/c2nc3ccccc3s2)cc1 do in these assays?
TrxR1 inh: 16%; TrxR1 substrate: -7%

How did NS(=O)(=O)c1ccc(CCNC(=O)Cn2c(=O)c3cccn3c3ccc(F)cc32)cc1 do in these assays?
mIDH1 inhibitor: -13%; TrxR1 inh: 21%; Anesthetic bind: -4%; TrxR1 substrate: 0%

How did COc1cc(C2C3=C(CCCC3=O)Nc3c2c(C)nn3-c2cccc(C)c2)cc(OC)c1O (configuration not stated) do in these assays?
mIDH1 inhibitor: 9%; PKM2 act: 7.1µM*; TrxR1 inh: 5%; Anesthetic bind: -10%; GALK inh: -1%; TrxR1 substrate: 2%; HeLa tox: inconclusive

What do the screens show for `Cc1cc2c(s1)c1cnn(Cc3ccc(C(F)(F)F)cc3)c(=O)c1n2C`?
HeLa tox: 7

How did CCc1cccc(NC(=O)C(Cc2ccccc2)NS(=O)(=O)c2ccc3c(c2)oc(=O)n3C)c1 (configuration not stated) do in these assays?
mIDH1 inhibitor: 0%; TrxR1 inh: 8%; Anesthetic bind: 4%; TrxR1 substrate: 2%

How did Clc1ccc(SCc2cn3ccccc3n2)cc1 do in these assays?
mIDH1 inhibitor: 6%; PKM2 act: 0%; TrxR1 inh: 6%[57.1 µM]; Anesthetic bind: -11%; GALK inh: -8%; TrxR1 substrate: -3%[57.1 µM]

Results for O=C(COc1ccccc1)NCC(c1ccc(Cl)cc1)N1CCCCC1 (configuration not stated) ?
mIDH1 inhibitor: 0%; TrxR1 inh: 1%; Anesthetic bind: -23%; TrxR1 substrate: -4%

Results for Cc1ccc2c(C)ccnc2c1 ?
TrxR1 inh: -10%; TrxR1 substrate: 3%

How did Cc1ccc2[nH]c(=O)c(CN(Cc3ccco3)Cc3nnnn3Cc3ccccc3)cc2c1 do in these assays?
TrxR1 inh: -27%; TrxR1 substrate: -13%

Results for COc1cccc(-c2nn(C)c3sc(C(=O)NCc4ccc(C)o4)cc23)c1 ?
mIDH1 inhibitor: -1%; PKM2 act: 2.5µM*; TrxR1 inh: 32µM*; Anesthetic bind: -8%; GALK inh: 0%; TrxR1 substrate: 32%; HeLa tox: inconclusive

How did CNc1ccc(/C=C2\C=Cc3ccccc32)cc1Cl do in these assays?
TrxR1 inh: -24%; TrxR1 substrate: -10%

How did CNc1c([N+](=O)[O-])cnn1-c1ccc(Cl)cc1 do in these assays?
mIDH1 inhibitor: 6%; PKM2 act: 7.9µM*; TrxR1 inh: 6%; Anesthetic bind: -10%; GALK inh: 2%; TrxR1 substrate: 4%; HeLa tox: 8

How did O=S(=O)(NC1CCN(S(=O)(=O)c2c(F)cccc2F)CC1)c1ccc2c(c1)OCCO2 do in these assays?
TrxR1 inh: 14%; TrxR1 substrate: 7%[57.1 µM]; HeLa tox: -29
